Source: PubChem (National Center for Advancing Translational Sciences (NCATS))
Pf Dd2 inh: qHTS Primary assay for Inhibitors of Plasmodium falciparum Dd2 growth in vitro; P. falciparum Dd2 growth, SYBR Green, 72 h; Potency, µM (top dose mostly 28.9 µM), inactives show top-dose activity, negative = inhibition, usual class: inhibitors; actives 4.3% (n = 120,000); AID 1347417, 2020; active = well fitted inhibition curve with a large enough effect;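 also: plate controls were DMSO vehicle for no effect and reference drug for full effect; nearly all actives have a fitted effect of over 65% in size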
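Readout: SYBR Green fluorescence, 485 nm excitation, 535 nm emission, after ~16 h lysis at 37C. Before that, Dd2-infected red cells (2.5% hematocrit) grew 72 h with compound, 29 uM top final concentration.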
Active calls of the source: *; ! = a repeat was not active; [ ] = remark or other dose. The full list was thinned out, with hits kept by preference. Potency is read from the fitted curve at half-maximal effect.

O=C(NCCc1csc(-c2ccncc2)n1)C1CNCCO1 (stereo not drawn) was read as Pf Dd2 inh -5%.
For CCOC(=O)N1CCN(C(=O)c2ccc3c(c2)N(Cc2cccc(Cl)c2)C(=O)c2ccccc2S3=O)CC1 (stereo not drawn) the results were Pf Dd2 inh -11%.
For Cn1cc(CNC(=O)C[C@@H]2C[C@H]3O[C@H](CNC(=O)NCc4ccccc4)[C@@H](O)[C@H]3O2)cn1 the results were Pf Dd2 inh -12%.
`CC(Cc1cnccn1)NC(=O)c1ccc2nc(-c3ccc(F)cc3)cn2c1` (stereo not drawn) gave Pf Dd2 inh -17%.
`COc1ccc(-n2nc3n(c2=O)CCN(C(=O)c2ccc(C(F)(F)F)cc2)C3)cc1` gave Pf Dd2 inh 5%.
For CCc1ccc(-n2c(N3CCN(c4cccc(C)c4C)CC3)nc3ccccc3c2=O)cc1 the results were Pf Dd2 inh 11µM*.
Screening c1cncc(-c2ccnc(NCCCN3CCCc4ccccc43)n2)c1 returned Pf Dd2 inh 11µM*.
For COc1ccc(C(=O)N2CCC3(CC2)NC(=O)N(Cc2ccc(F)cc2)C3=O)c(C)c1 the results were Pf Dd2 inh -21%.
Screening CC(C)(C)NC(=O)CN1C(=O)NC2(CCC(C(C)(C)C)CC2)C1=O (stereo not drawn) returned Pf Dd2 inh -24%.
`O=C(C1CCN(S(=O)(=O)N2CCOCC2)CC1)N1CCCC(c2nc(C3CCOCC3)no2)C1` (stereo not drawn) gave Pf Dd2 inh inactive.
Screening O=C1CC2(CCN(Cc3ccc(C(F)(F)F)cc3)CC2)Oc2cc(Cl)ccc21 returned Pf Dd2 inh inactive.
For COc1ccc(C(=O)NC2CCN(c3cc(-c4ccc(OC)cc4)[nH]n3)C2)cc1 (stereo not drawn) the results were Pf Dd2 inh -10%.
For Cc1nc2ccc(Cl)cn2c1C(=O)N1CCC2(CCCN(C)C2=O)C1 (stereo not drawn) the results were Pf Dd2 inh -5%.
`COc1cc(NC(=O)[C@H]2CCC[C@H]2NC(=O)c2cnc(C)cn2)cc(OC)c1OC` gave Pf Dd2 inh -14%.
Cc1cc(C)c(C(=O)N(CC2CCN(C3Cc4ccccc4C3)CC2)CC2CCCO2)o1 (stereo not drawn) was read as Pf Dd2 inh inactive.
Screening COCC1CN(C)CC12CCN(S(=O)(=O)c1cccs1)CC2 (stereo not drawn) returned Pf Dd2 inh 3.5µM*.
For O=C(Cc1cccc(Cl)c1)N1CCC(Oc2ncccc2C(=O)N2CCCCC2)C1 (stereo not drawn) the results were Pf Dd2 inh 7.9µM*.
Screening O=C(Cn1nc2n(c1=O)CCCC2)NCc1ccc(F)cc1 returned Pf Dd2 inh 69%.
`O=C(Cc1cnc[nH]c1=O)N1CCC2(CC1)[C@H](O)C[C@@H]2OCCO` gave Pf Dd2 inh -17%.
Cc1noc(/C=C/c2cccs2)c1S(=O)(=O)N1CCC(C(=O)NCc2ccc(Cl)cc2)CC1 was read as Pf Dd2 inh inactive.
c1cc(CN2CCNc3cc(-c4ccsc4)ncc3C2)ccn1 was read as Pf Dd2 inh inactive.
For COc1ccc([C@H]2C[C@@H](O)[C@@H](O)[C@@H]2NS(=O)(=O)c2cccc(C#N)c2)cc1 the results were Pf Dd2 inh inactive.
For COc1ccc(NC(=O)Cn2cc(C(=O)C3CCCCC3)c3ccccc32)cc1 the results were Pf Dd2 inh -29%.
`COCc1nnc2n1CCC(NC(=O)COc1ccc(Cl)cc1)CC2` (stereo not drawn) gave Pf Dd2 inh 9%.
`Cc1ccc(NC(=O)c2cn(-c3ccccc3)nc2-c2ccccc2)cc1` gave Pf Dd2 inh -28%.
`COc1ccc(-c2cc(N3CCC(NC(=O)c4ccc(F)cc4F)CC3)n[nH]2)cc1` gave Pf Dd2 inh 1.3µM*.
Screening COCc1nncn1C1CCN(C(=O)c2cccc(OC)c2)CC1 returned Pf Dd2 inh inactive.
Screening Cc1ccc(CN2CCC(CNC(=O)NC(C)C)C2)cc1C (stereo not drawn) returned Pf Dd2 inh 8.9µM*.
For O=C(Nc1ccc(F)c(Cl)c1)N1CCC(Oc2ncccc2C(=O)N2CCOCC2)C1 (stereo not drawn) the results were Pf Dd2 inh 59%.
`COc1ccc2[nH]c3c(c2c1)CCNC31CCN(C(=O)c2ccsc2)CC1` gave Pf Dd2 inh -23%.
`CCn1ccnc1CN1CCc2[nH]cnc2C1c1ccc(OC)c(F)c1F` (stereo not drawn) gave Pf Dd2 inh -25%.
`COc1ccccc1CNC(=O)[C@@H](C)C1CC[C@@]2(C)CC[C@H](NC(=O)C3CCCCC3)[C@@H](C)[C@@H]2[C@H]1O` (stereo partly drawn) gave Pf Dd2 inh -10%.
`CCNC(=O)c1c(C)oc2c1CN(Cc1ccc(Br)o1)CC2` gave Pf Dd2 inh 7.9µM*.
For CCOC(=O)c1c(C)[nH]c(C)c1S(=O)(=O)N1CCCC(C(=O)Nc2cccc(C)n2)C1 (stereo not drawn) the results were Pf Dd2 inh -5%.
CCc1ccc2nc(N3CCN(C(=O)C4CC4)CC3)sc2c1 was read as Pf Dd2 inh inactive.
`O=C(CC1CCN(C(=O)C2CCC2)C1)NCc1ccccc1` (stereo not drawn) gave Pf Dd2 inh 41%.
CCc1ccc(-c2nc(CSCC(=O)N3CCN(c4ccc(F)cc4)CC3)c(C)o2)cc1 was read as Pf Dd2 inh inactive.
For O=C(c1ccccc1F)N1CCn2c(nn(-c3ccncc3)c2=O)C1 the results were Pf Dd2 inh 12%[44.1 µM].
Cc1ccc(Cl)cc1N1CCN(c2ncnc3onc(-c4ccc(F)cc4)c23)CC1 was read as Pf Dd2 inh -12%.
For Cc1ccc(S(=O)(=O)N2CCCC(Cn3c(C4CC4)nc4cccnc43)C2)c(C)c1 (stereo not drawn) the results were Pf Dd2 inh -8%.
For Cc1nccn1-c1ccc(CNC(=O)C(c2ccccc2F)N(C)C)cc1 (stereo not drawn) the results were Pf Dd2 inh -11%.
COc1ccc(NC(=O)c2c(NC(=O)COc3ccccc3)sc3c2CCCCC3)cc1 was read as Pf Dd2 inh 11%[0.594 µM].
Screening COc1ccc(C(=O)N(C)C2CCc3ccccc32)cc1 (stereo not drawn) returned Pf Dd2 inh inactive.
Screening Cc1nccn1CCN(C)C(C(=O)O)c1ccc(C(C)(C)C)cc1 (stereo not drawn) returned Pf Dd2 inh -7%.
For O=C(NCC1CCCO1)c1cnc2c(c1)N(Cc1ccccc1)CCC2 (stereo not drawn) the results were Pf Dd2 inh inactive.
Screening CC(C(=O)NCc1cc(F)cc(F)c1)C1CCOCC1 (stereo not drawn) returned Pf Dd2 inh 43%.
Cc1noc(C)c1-c1cc(-c2cccc(N3CCOCC3)c2)cn2cncc12 was read as Pf Dd2 inh 6.3µM*.
O=C(NCc1cccnc1)C1CCN(Cc2cc3ccccc3n2Cc2ccccc2)CC1 was read as Pf Dd2 inh 11µM*.
`C[S+](=O)([O-])N1CCC2(CC1)C(=NC1CCCC1)NC(=O)N2c1cc(F)cc(F)c1` gave Pf Dd2 inh 24%.
`O=C(c1cccc(Cl)c1)N1CCC(c2nc3c(nnn3Cc3ccc(F)cc3F)c(=O)[nH]2)CC1` gave Pf Dd2 inh 2µM*.
For CN1C[C@@H]2OCC(=O)N[C@@H]2C1 the results were Pf Dd2 inh -2%[76.6 µM].
`CC(C)CC(=O)N1CCCC(c2nc(-c3ccccc3)no2)CCNC(=O)CC1` (stereo not drawn) gave Pf Dd2 inh -21%.
For CCNc1nc2c(c(=O)[nH]c(=O)n2C)n1CC(O)COc1ccc(Cl)cc1Cl (stereo not drawn) the results were Pf Dd2 inh -13%.
`CC(C)N(Cc1ccccc1)C(=O)c1cc2ccc3cccnc3c2[nH]1` gave Pf Dd2 inh 13µM*.
Screening COc1ccccc1-c1nnc2n1C(C(=O)N1CCN(c3ncccn3)CC1)CC2 (stereo not drawn) returned Pf Dd2 inh 13%.
For CC1(c2noc(C3CC3)n2)CCN(C(=O)CCc2nc3ccc(Cl)cc3[nH]2)CC1 the results were Pf Dd2 inh inactive.
Screening CC(C)c1nnc(C2CN(C(=O)c3ccc(F)cc3)CC23CCOCC3)o1 (stereo not drawn) returned Pf Dd2 inh -2%.
